# PubChem BioAssay
# Biological target: Focal adhesion kinase 1 (Homo sapiens) (UniProt Q05397)
# Assay: PTK2 protein binding on printed compound slides – biochemical, small-molecule microarray, 635/667 nm fluorescence, BSA, DTT, primary screen (AID 1130);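 further: composite of spot emission at 667 nm and signal to noise over triplicate slides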
# Conditions: 635 nm fluorescence, higher = more signal
# Focal adhesion kinase 1 (Homo sapiens), sequence (Q05397 whole entry, looked up): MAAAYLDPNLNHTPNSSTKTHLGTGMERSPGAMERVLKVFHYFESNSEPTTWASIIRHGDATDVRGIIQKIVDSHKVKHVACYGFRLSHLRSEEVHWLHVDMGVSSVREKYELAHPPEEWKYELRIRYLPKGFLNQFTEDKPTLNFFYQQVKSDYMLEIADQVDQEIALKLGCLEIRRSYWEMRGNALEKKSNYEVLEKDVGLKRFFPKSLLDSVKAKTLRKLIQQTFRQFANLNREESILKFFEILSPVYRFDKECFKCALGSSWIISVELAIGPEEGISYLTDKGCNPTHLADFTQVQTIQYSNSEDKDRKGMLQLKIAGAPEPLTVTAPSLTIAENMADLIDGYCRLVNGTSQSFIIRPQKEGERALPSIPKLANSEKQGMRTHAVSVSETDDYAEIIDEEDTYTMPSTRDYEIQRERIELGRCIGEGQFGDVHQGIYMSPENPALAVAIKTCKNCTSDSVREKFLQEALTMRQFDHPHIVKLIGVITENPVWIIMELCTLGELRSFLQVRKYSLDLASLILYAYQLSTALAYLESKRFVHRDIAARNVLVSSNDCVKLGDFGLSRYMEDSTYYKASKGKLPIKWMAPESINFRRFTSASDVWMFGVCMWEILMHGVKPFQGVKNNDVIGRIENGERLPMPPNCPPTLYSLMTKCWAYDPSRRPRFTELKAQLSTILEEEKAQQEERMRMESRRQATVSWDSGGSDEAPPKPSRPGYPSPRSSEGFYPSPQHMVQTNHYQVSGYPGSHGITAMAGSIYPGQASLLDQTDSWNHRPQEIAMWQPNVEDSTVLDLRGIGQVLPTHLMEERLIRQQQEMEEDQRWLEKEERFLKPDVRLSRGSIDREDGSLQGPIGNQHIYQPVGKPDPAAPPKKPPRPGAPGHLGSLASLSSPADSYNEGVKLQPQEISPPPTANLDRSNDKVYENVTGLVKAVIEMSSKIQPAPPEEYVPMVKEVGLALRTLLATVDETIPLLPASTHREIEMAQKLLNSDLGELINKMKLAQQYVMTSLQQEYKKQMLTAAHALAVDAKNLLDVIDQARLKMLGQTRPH
row,SMILES,composite z-score
1,CO[C@H]1COC(=O)[C@H](CCSC)NC(=O)CC=C[C@@H](C)COC(=O)[C@@H](OCc2ccccc2)C=C[C@@H]1C,-0.36
2,CCC(=O)[C@]12O[C@@]3([C@@H]4C(=O)OCC[C@@H]41)N(Cc1ccccc1)C(C)=C(C(=O)OC)[C@@H](c1ccccc1)N3C2=O,0.0625
3,COC(=O)[C@@]1(Cc2ccc(OC)cc2)[C@H]2c3cc(C(=O)N(C)C)n(CCc4ccc(OC)c(Br)c4)c3C[C@H]2CN1C(=O)c1ccccc1,2.29
4,C#CCCCON=C1C[C@@H](O)[C@@H](O)[C@@H]2[C@@H]3C(=O)N(Cc4ccc5c(c4)OCO5)C(=O)[C@@H]3CC[C@H]12,0.168
5,COC(=O)c1c(CC[C@@H](CO)NC(=O)N[C@H](Cn2cc(-c3cncn3C)nn2)C(C)C)oc(C(C)=O)c1C(=O)OC,-0.205
6,CCOC(=O)C1=CC[C@@H](c2ccc(-c3ccc(OCc4ccccc4)cc3)c(OC)c2)N(S(=O)(=O)c2ccc(C)cc2)[C@H]1c1ccccc1,-0.0822
